Assay results published in PubChem BioAssay (EPA / NIEHS).
Where “and” joins values, the source holds several entries; their conditions need not be identical. Identical values can stand only once. Records with an inconclusive call do not appear. Some compounds were tested as several samples or in several runs, with calls that do not always agree. Calls of active or inactive are those of the source. The calls were made as follows: active = hit-call score of the fitted dose curve at least 0.9, where 1 is the maximum; inconclusive = response in the unintended direction; inactive = score below 0.9.

Assays:
[1] = target: bovine Estrogen Receptor (ER), ESR1 (gene 407238) (UniProt P49884); assay: NVS_NR_bER: NovaScreen (NVS) Nuclear Receptor Binding Assay for bovine Estrogen Receptor (ER) (AID 2283345);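 also: actives lower the bound radioligand count which means they displace the ER ligand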
Summary of the method: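 Cell-free radioligand binding with bovine uterine membrane extracts, read 18 hours after dosing by scintillation counting. Loss of signal versus DMSO baseline indicates displacement. Primary screen run in duplicate at 25 uM, actives followed in concentration series.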

[2] = target: Estrogen receptor (Homo sapiens) (UniProt P03372); assay: NVS_NR_hER: NovaScreen (NVS) Nuclear Receptor Binding Assay for human Estrogen Receptor (ER) (AID 2283348)
Summary of the method: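 MCF7-derived receptor extract, radiolabelled ligand, competitive displacement. Read: scintillation counts at 18 h. DMSO = negative control/baseline. Primary 25 uM duplicate; follow-up concentration–response.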

[3] = target: Estrogen receptor (Homo sapiens) (UniProt P03372); assay: OT_ER_ERaERa_1440: Odyssey Thera (OT) 24-hour HEK293T Protein-Complementation Assay for Estrogen Receptor-alpha/-alpha Homodimer (AID 2283349);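 also: hits raise fluorescence above DMSO for agonists and antagonists alike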
Summary of the method: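 Cells (HEK293T) carrying the fragment-tagged ERα LBD (aa 310-547) pair are treated with chemical for 24 hours. Nuclear and/or cytoplasmic fluorescence is then quantified on a laser scanning cytometer. Activity is scored as signal gain against DMSO.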

[4] = target: Estrogen receptor (Homo sapiens) (UniProt P03372); assay: OT_ER_ERaERa_0480: Odyssey Thera (OT) 8-hour HEK293T Protein-Complementation Assay for Estrogen Receptor-alpha/-alpha Homodimer (AID 2283351);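 also: rise in fluorescence from reassembled reporter fragments on ERα LBD homodimer in nucleus or whole cell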
Summary of the method: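 Cells were treated for 8 hours, then imaged on a laser scanning plate cytometer. Complementation of reporter fragments fused to the human ERα ligand-binding domain (residues 310-547) in HEK293T gave fluorescence, and gain of signal over vehicle was fitted.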

NCBI gene 100848466 = assay: NVS_NR_bPR: NovaScreen (NVS) Nuclear Receptor Binding Assay for bovine Progextron Receptor (PR) (AID 2283343);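 as to AC50: actives lower bound radioligand signal below DMSO meaning displacement of the label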
Summary of the method: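 Scintillation counts of bound radioligand were read 18 hours after chemical addition to membranes extracted from bovine uterus. Displacement was scored as loss of signal relative to DMSO controls. Screening began at 25 uM in duplicate.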

[5] = target: chimpanzee Androgen Receptor (AR), AR (gene 747460) (UniProt O97775); assay: NVS_NR_cAR: NovaScreen (NVS) Nuclear Receptor Binding Assay for chimpanzee Androgen Receptor (AR) (AID 2283346);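 also: radioligand displacement from AR measured by scintillation counting in a cell-free assay; a loss of bound radioligand signal versus DMSO counts as binding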
Summary of the method: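 Radioligand binding to chimpanzee AR expressed in Sf9/Sf21 cells, cell-free, measured 72 h after dosing by lysate-based scintillation counting. Loss of signal vs DMSO; initial duplicate screen at 25 uM, actives retested in concentration series.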

[6] = target: Bile acid receptor (Homo sapiens) (UniProt Q96RI1); assay: NVS_NR_hFXR_Antagonist: NovaScreen (NVS) Nuclear Receptor Binding Assay for human Farnesoid X Receptor Antagonism (FXR) (AID 2283350)
Summary of the method: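 Antagonist-format time-resolved FRET binding assay with extracted human receptor protein, read 1 hour after compound addition. Compounds first screened at 25 uM in duplicate, then actives tested in concentration series, with loss of signal relative to DMSO.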

[7] = target: Estrogen receptor (Homo sapiens) + Estrogen receptor beta (Homo sapiens) (UniProt P03372+Q92731); assay: OT_ER_ERaERb_0480: Odyssey Thera (OT) 8-hour HEK293T Protein-Complementation Assay for Estrogen Receptor-alpha/-beta Heterodimer (AID 2283352)
Summary of the method: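 Increase in mean fluorescence intensity, measured by laser scanning plate cytometry, reported ER-alpha/ER-beta LBD complementation in HEK293T cells after 8 h chemical exposure. DMSO served as baseline; basal signal is low, punctate and cytoplasmic.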

[8] = target: human Constitutive Androstane Receptor (CAR), NR1I3 (gene 9970) (UniProt Q14994); assay: NVS_NR_hCAR_Antagonist: NovaScreen (NVS) Nuclear Receptor Binding Assay for human Constitutive Androstane Receptor Antagonism (CAR) (AID 2283344)
Summary of the method: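 Single 25 uM duplicate primary screen, with concentration-series follow-up on actives. Cell-free binding format run in antagonist mode, TR-FRET signal taken 1 h post-dose; activity is signal loss relative to DMSO.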

[9] = target: Bile acid receptor (Homo sapiens) (UniProt Q96RI1); assay: NVS_NR_hFXR_Agonist: NovaScreen (NVS) Nuclear Receptor Binding Assay for human Farnesoid X Receptor Agonism (FXR) (AID 2283347)
Summary of the method: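 Agonist-mode FXR assay read by time-resolved FRET 1 h after compound addition, using isolated human receptor protein without cells. Duplicate 25 uM single-point primary screen, concentration series for confirmed actives; DMSO as baseline.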

Measured: AC50

Bile acid receptor (Homo sapiens), sequence (Q96RI1 whole entry, looked up): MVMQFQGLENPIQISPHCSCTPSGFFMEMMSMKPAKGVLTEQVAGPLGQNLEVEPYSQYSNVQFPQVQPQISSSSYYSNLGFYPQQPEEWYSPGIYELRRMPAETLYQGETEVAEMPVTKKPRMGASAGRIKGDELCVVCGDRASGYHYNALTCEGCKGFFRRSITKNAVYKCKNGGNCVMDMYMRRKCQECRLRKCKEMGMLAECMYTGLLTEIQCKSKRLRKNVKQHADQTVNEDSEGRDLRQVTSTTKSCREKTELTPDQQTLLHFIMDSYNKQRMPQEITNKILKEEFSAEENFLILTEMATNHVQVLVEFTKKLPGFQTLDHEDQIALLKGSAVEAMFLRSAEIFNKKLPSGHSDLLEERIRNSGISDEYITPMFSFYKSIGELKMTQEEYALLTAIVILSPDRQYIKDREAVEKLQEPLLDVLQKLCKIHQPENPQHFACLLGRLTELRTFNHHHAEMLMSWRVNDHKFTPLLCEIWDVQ
human Constitutive Androstane Receptor (CAR), NR1I3 (gene 9970), sequence (Q14994 whole entry, looked up): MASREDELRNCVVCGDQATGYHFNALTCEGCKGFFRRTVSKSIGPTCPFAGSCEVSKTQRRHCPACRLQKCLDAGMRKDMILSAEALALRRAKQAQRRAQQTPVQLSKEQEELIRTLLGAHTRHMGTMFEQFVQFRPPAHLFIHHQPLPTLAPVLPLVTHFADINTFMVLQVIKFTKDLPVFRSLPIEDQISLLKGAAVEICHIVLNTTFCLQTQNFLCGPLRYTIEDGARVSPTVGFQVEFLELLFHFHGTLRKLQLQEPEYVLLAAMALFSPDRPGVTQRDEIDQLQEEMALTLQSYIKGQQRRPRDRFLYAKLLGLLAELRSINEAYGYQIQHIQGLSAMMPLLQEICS
chimpanzee Androgen Receptor (AR), AR (gene 747460), sequence (O97775 whole entry, looked up): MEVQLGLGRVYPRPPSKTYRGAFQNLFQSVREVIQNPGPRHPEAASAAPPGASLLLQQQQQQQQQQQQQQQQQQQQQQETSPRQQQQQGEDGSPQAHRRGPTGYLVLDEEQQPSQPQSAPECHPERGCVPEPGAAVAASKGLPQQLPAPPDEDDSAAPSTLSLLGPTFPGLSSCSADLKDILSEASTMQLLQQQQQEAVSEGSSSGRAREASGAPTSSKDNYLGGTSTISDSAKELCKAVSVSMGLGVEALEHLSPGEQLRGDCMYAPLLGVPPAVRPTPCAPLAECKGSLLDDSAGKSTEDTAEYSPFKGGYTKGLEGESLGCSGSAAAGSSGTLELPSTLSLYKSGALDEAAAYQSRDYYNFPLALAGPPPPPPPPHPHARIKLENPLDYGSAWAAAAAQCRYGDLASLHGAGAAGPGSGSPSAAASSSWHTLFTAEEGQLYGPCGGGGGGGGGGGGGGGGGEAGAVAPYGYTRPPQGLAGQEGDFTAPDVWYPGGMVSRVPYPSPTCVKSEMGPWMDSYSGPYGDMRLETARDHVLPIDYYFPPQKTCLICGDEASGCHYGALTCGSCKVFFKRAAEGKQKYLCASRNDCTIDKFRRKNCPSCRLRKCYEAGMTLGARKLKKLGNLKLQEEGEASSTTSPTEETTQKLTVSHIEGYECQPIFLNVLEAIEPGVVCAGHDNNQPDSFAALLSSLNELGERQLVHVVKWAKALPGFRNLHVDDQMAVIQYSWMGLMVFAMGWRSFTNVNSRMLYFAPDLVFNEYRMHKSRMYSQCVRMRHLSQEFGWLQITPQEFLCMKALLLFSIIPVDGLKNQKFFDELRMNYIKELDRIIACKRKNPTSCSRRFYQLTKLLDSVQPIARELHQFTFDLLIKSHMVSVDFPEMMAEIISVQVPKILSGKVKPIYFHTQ
Estrogen receptor (Homo sapiens), sequence (P03372 whole entry, looked up, the tested form may be a part): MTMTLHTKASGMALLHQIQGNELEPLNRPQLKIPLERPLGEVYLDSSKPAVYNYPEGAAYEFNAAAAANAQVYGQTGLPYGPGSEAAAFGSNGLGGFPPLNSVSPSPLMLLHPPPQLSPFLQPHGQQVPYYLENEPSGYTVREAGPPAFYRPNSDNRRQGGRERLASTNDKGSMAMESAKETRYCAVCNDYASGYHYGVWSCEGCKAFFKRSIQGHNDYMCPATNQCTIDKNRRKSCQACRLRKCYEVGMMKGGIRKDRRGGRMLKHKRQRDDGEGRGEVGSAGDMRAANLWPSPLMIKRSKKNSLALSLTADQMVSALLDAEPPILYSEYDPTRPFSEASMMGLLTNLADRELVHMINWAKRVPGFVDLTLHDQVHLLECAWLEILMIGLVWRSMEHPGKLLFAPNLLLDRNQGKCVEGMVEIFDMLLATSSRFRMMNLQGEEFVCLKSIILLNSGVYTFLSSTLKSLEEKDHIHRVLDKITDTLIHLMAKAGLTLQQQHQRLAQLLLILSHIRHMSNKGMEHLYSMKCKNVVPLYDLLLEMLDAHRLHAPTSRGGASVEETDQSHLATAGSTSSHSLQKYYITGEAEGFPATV
Estrogen receptor (Homo sapiens) + Estrogen receptor beta (Homo sapiens), sequence (P03372 whole entry, looked up, the tested form may be a part): as above
Estrogen receptor (Homo sapiens) + Estrogen receptor beta (Homo sapiens), sequence (Q92731 whole entry, looked up, the tested form may be a part): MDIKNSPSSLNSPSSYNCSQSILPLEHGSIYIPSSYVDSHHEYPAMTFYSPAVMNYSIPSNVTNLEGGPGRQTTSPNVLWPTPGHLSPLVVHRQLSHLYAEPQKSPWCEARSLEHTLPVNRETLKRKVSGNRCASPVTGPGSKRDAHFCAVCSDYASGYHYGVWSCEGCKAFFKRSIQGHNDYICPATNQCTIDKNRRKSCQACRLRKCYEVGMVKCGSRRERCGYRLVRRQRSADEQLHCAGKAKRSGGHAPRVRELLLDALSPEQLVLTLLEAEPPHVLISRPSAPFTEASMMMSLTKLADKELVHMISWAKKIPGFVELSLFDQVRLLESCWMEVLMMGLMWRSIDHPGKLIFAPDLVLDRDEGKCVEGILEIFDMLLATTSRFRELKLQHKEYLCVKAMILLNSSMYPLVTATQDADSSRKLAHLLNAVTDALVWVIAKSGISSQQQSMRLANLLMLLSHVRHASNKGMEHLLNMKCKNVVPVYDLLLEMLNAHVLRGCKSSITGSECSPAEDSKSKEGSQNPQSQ
bovine Estrogen Receptor (ER), ESR1 (gene 407238), sequence (P49884 whole entry, looked up): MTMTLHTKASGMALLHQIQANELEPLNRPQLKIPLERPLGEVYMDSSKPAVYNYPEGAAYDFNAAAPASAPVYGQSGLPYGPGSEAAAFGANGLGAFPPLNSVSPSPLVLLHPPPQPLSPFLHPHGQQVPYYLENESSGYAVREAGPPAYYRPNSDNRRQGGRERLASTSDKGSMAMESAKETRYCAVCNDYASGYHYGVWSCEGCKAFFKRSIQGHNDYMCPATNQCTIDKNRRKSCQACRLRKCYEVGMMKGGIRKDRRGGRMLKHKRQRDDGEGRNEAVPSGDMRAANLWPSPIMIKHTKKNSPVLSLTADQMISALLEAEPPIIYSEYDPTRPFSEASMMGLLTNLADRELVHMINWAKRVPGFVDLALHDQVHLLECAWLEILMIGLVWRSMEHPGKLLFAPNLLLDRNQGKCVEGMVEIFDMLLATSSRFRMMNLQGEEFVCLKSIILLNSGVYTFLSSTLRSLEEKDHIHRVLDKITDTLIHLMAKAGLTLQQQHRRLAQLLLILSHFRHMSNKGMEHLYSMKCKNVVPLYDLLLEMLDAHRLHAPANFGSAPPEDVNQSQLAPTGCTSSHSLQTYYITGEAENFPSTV

O=C(O)C(F)(F)C(F)(F)C(F)(F)C(F)(F)C(F)(F)C(F)(F)C(F)(F)C(F)(F)C(F)(F)F
inactive: [1] | [2] | [3] | [4]

C[C@]12CCC(=O)C=C1CC[C@@H]1[C@@H]2CC[C@]2(C)C(=O)CC[C@@H]12
inactive: [2] | [3] | [4] | [7]
active: NCBI gene 100848466 12.8 µM | [1] 25 µM | [5] 0.182 µM | [2] 38.5 µM | [6] 1.35 µM

Clc1ccc(C(c2ccccc2Cl)C(Cl)(Cl)Cl)cc1 (configuration not stated)
inactive: [1] | [2]

CC(C)(O)C(=O)Nc1ccc([N+](=O)[O-])c(C(F)(F)F)c1
inactive: [1] | [2] | [3] | [4] | [7]
active: NCBI gene 100848466 4.47 µM | [5] 155 nM and 268 nM

ClC1=C(Cl)[C@]2(Cl)[C@@H]3[C@@H](Cl)[C@H]4O[C@H]4[C@@H]3C1(Cl)C2(Cl)Cl
inactive: [8] | [2] | [3] | [4] | [7]

C[C@]12CCC(=O)C=C1CC[C@@H]1[C@@H]2CC[C@@]2(C)[C@H]1CC[C@]2(C)O
inactive: [1] | [9] | [3] | [4]
active: NCBI gene 100848466 0.149 µM | [5] 2.09 nM and 6.55 nM | [2] 6.34 µM and 6.28 µM and 6.19 µM

Oc1c(Cl)c(Cl)c(Cl)c(Cl)c1Cl
active: [5] 5 µM
inactive: [1] | [3] | [4]

O=S(=O)(O)C(F)(F)C(F)(F)C(F)(F)C(F)(F)C(F)(F)C(F)(F)F
inactive: [8] | [9] | [2] | [3] | [4]

CCC(=O)O[C@H]1CC[C@H]2[C@@H]3CCC4=CC(=O)CC[C@]4(C)[C@H]3CC[C@]12C
inactive: [1] | [5] | [2] | [3] | [4] | [7]
active: [5] 0.801 µM | [2] 14 µM | [3] 11.6 µM

Cc1cc(O)ccc1Cl
inactive: [1] | [3] | [4]
active: [2] 16.1 µM | [7] 50 µM

Oc1ccc(Cl)cc1Cl
inactive: [1] | [2] | [3] | [4]
active: [7] 66.5 µM

c1cc2ccc3cccc4ccc(c1)c2c34
inactive: [8] | [3] | [6] | [4]

O=C(O)C(F)(F)C(F)(F)C(F)(F)C(F)(F)C(F)(F)C(F)(F)C(F)(F)C(F)(F)F
inactive: NCBI gene 100848466 | [1] | [2] | [3] | [6] | [7]

CCCCCCCCOC(=O)c1ccccc1C(=O)OCCCCCCCC
inactive: [1] | [3] | [4] | [7]

CCC(C)(CC)c1cc(NC(=O)c2c(OC)cccc2OC)on1
inactive: [8]

Cc1cc(-c2ccc(N)c(C)c2)ccc1N
inactive: [2] | [3] | [4]
active: [1] 0.0481 µM | [5] 888 nM and 16 µM | [2] 0.0153 µM | [4] 72.3 µM

CCC(C)(c1ccc(O)cc1)c1ccc(O)cc1
active: NCBI gene 100848466 8.47 µM | [1] 341 nM [middle of 4 runs] | [5] 19.7 µM
inactive: [1] | [5]

CC(C)(c1ccccc1)c1ccc(O)cc1
active: NCBI gene 100848466 19.2 µM | [1] 11.5 µM [middle of 4 runs] | [5] 25 µM | [3] 11.9 µM and 12 µM and 12.1 µM | [4] 11.9 µM and 12 µM | [7] 2.01 µM and 11.9 µM

O=NN(c1ccccc1)c1ccccc1
inactive: [1] | [2] | [3] | [4]

CC(c1ccc(O)cc1)(c1ccc(O)cc1)c1ccc(O)cc1
active: [1] 3.72 µM | [5] 25 µM | [2] 1.06 µM | [3] 11.9 µM | [4] 11.9 µM
inactive: [9]

ClC(Cl)=C(c1ccc(Cl)cc1)c1ccc(Cl)cc1
active: [5] 16.8 µM | [3] 84.3 µM and 78.6 µM | [4] 80.1 µM and 56.9 µM and 63.7 µM
inactive: [1] | [2] | [3]

CCCCCCCCCc1ccc(O)cc1
active: [3] 54.3 µM and 28.9 µM and 39.6 µM | [4] 55.2 µM and 30 µM and 24 µM | [7] 17.6 µM and 14.6 µM and 19.5 µM
inactive: [8] | [1] | [2]
